Data on 7 compounds can be found in PubChem BioAssay (NCATS).

For assay [1], the target named is Calcium and integrin-binding protein 1 (Homo sapiens) (UniProt Q99828). The assay is described as follows: Primary qHTS for Identification of Calcium Integrin Binding Protein 1 (CIB1) Competitor (AID 1508620; active means well fitted curve in the direction sought with a large enough effect; an effect the other way counts as inactive or inconclusive;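 further: GST tagged CIB1 binding a fluorescein labelled alphaIIb integrin peptide tracer; top concentration of the series differs between compounds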). The method in brief:
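Fluorescence polarization competition: GST-tagged CIB1 (1 uM final) preincubated with compound 15 min at room temperature, then FITC-labelled alphaIIb peptide (100 nM final) added. After 15 min at room temperature, polarization read at Ex 480/Em 540.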

The target in assay [2] is Cytochrome P450 2D6 (Homo sapiens) (UniProt P10635). Kind of assay: Cytochrome P450 family 2 subfamily D member 6 (CYP2D6) small molecule antagonists: luciferase biochemical (cell-free) qHTS assay (AID 1645840). Further: nearly all actives have a fitted effect of over 55% in size. Further: potency means the concentration at half of the fitted maximal effect. In a few lines: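 P450-Glo luminescent screen: recombinant CYP2D6 enzyme–proluciferin substrate mix preincubated with compound 10 min at room temperature, then NADPH regeneration added for 1 h at room temperature. Detection reagent added for 20 min; luciferin light read as relative luminescence units.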
Sequence of Cytochrome P450 2D6 (Homo sapiens) (P10635 whole entry, looked up): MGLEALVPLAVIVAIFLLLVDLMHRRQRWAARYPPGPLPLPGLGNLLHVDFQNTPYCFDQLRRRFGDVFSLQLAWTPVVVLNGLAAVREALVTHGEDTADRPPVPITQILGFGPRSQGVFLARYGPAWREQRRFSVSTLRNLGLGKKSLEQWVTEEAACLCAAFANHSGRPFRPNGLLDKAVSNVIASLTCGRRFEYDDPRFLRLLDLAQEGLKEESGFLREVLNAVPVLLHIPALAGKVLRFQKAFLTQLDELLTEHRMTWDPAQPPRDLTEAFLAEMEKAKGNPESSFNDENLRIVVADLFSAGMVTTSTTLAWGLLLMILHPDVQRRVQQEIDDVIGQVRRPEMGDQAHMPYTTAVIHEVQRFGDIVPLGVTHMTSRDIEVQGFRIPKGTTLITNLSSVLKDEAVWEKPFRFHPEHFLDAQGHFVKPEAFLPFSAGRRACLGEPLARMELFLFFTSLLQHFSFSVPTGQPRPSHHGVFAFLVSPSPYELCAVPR

Results filed as inconclusive are left out. Entries that show only a call come without a potency. Activity calls are given as the source filed them. Unless noted, the call rests on the fitted dose curve; in most records, active means well fitted curve in the direction sought with a large enough effect in the repeat runs; inconclusive means weak or mixed curves; inactive means no such curve, though single readings can be large; an effect the other way counts as inactive or inconclusive.

Sequence of Calcium and integrin-binding protein 1 (Homo sapiens) (Q99828 whole entry, looked up): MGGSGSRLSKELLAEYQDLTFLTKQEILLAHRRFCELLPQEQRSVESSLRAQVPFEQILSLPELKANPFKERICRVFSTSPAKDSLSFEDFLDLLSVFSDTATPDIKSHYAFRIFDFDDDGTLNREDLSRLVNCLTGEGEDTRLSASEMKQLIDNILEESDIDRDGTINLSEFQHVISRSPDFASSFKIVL

As for `CN(C)CCN(Cc1ccccc1)C(=O)c1cc(-c2ccc(F)cc2)n2nc(C(C)(C)C)cc2n1`, the Potency result in assay [1] was “inactive”. In assay [2], the Potency is 16.9 µM (active).
For `FC(F)(F)c1ccccc1-c1cc(C(F)(F)F)c2nc(C3=NOC4(CCCCC4)C3)[nH]c2c1`, in that order: “inactive” and “inactive”.
Taken in the same sequence, the figures for `O=C(NCCO)c1cccc(-c2cc(Nc3ccc(OC(F)(F)F)cc3)ncn2)c1` were “inactive” and 23.9 µM (active).
In the case of `Cc1nc(C(=O)N2CCC[C@H]2Cc2nnc(-c3ccccc3)o2)c(-c2ccccc2F)s1`, the Potency entry in assay [1] and in assay [2] was “inactive” throughout.
On to `O=c1ccc2ccc(OCCCCN3CCN(c4cccc5sccc45)CC3)cc2[nH]1`, for which the Potency result in assay [1] was “inactive”. Further, the Potency in assay [2] was 1.34 µM (active).
Taken in the same sequence, the figures for `CC#CCn1c(N2CCCC(N)C2)nc2c1c(=O)n(Cc1nc(C)c3ccccc3n1)c(=O)n2C` (centres undefined) were “inactive” and “inactive”.
For `COc1ccc(C#Cc2ccc(C(=O)N3CCC[C@@H](O)C3)c(F)c2)cc1`, in that order: “inactive” and “inactive”.
